Each structure is given as a SMILES string. Out of some 2,200 compounds screened, about 1,300 (59%) were called active. The rule behind the calls is not given here. The set was probably picked from earlier hits. A selection follows. Measured potencies and affinities stand elsewhere.

This note sets out measurements from PubChem BioAssay AID2253 (Southern Research Specialized Biocontainment Screening …, 2010).

A short description of this test: human monocytic cell viability reduction – S. typhimurium screen hits, cytotoxicity control for Salmonella PhoP regulon inhibitors, dose response (AID 2253). Conditions: THP-1 viability, CellTiter-Glo luminescence, 72 h; series mostly up to 50 µM. (In general: ATP-based viability assays read luminescence as a measure of living cells.)
For the compound `CCCCCOc1ccc(NC(=O)C(=O)NCCC2=CCCCC2)cc1`, the compound was classed as inactive.

Take `O=C(CSc1nncs1)Nc1ccc2c(c1)OCCO2`: the compound was classed as inactive.

`CC(O)CNc1cc(N)c([N+](=O)[O-])cc1[N+](=O)[O-]` (stereo not drawn): the outcome was inactive.

For the compound `CCNC(=O)COC(=O)CCC(=O)c1cccs1`, the result was inactive.

For `COCCNS(=O)(=O)c1cccn1-c1ncc(C(F)(F)F)cc1Cl`, the result was inactive.

`Cc1cc(C)cc(-n2nc(C)cc2N)c1`: the call was inactive.

For the compound `CCOC(=O)CN1C(=O)C(C)(C)Oc2ccc(C(=O)Nc3ccccc3OC)cc21`, the result was inactive.

In the case of `Cc1cccc(NC(=O)CCC(=O)OCc2ccc(Br)cc2)c1`, the outcome was inactive.

For the compound `O=C(O)C1CCC(N2C(=O)C3CCCCC3C2=O)CC1` (stereo not drawn), the call was inactive.

In the case of `Cc1ccccc1-n1nc(-c2ccc(N)cc2)cc1N`, the call was inactive.

As for `COC(=O)c1ccc(CSc2nnnn2-c2ccccc2)o1`, the outcome was inactive.

Turning to `Cc1cc(CNC(=O)Nc2ccc3c(c2)OCO3)nn1C`, the call was inactive.

Consider `CC(=O)c1cccc(NC(=O)Nc2cccs2)c1`, for which the compound was called inactive.

Regarding `CC(=O)c1cccc(NC(=O)Nc2cc3sccc3n2C)c1`, the compound was classed as inactive.

For `O=C(NCc1ccccn1)Nc1cccc(Cl)c1`, the result was inactive.

`CN(C)C(CNC(=O)Nc1cccc(Cl)c1)c1cccnc1` (stereo not drawn): the compound was called inactive.

For the compound `O=C(CSCc1ccccc1)Nc1ccc2c(c1)OCO2`, the call was inactive.

With `Cc1ccccc1CS(=O)(=O)c1snnc1C`, the outcome was inactive.

Consider `CCOC(=O)c1cnc2ccccc2c1Nc1ccc2c(c1)OCCO2`, for which the call was inactive.

Take `CCOC(=O)c1cnc2ccc(OC)cc2c1Nc1ccc2c(c1)OCCO2`: the compound was called inactive.

Take `Cc1cc(Nc2ccccc2F)n2ncnc2n1`: the result was inactive.

Regarding `N/C(=N\OC(=O)Nc1ccc(Cl)cc1)c1ncc(C(F)(F)F)cc1Cl`, the result was inactive.

Regarding `Cc1nn(-c2ncc(C(F)(F)F)cc2Cl)c(=O)n1-c1cccc(Cl)c1`, the compound was classed as inactive.

In the case of `CCCCNC(=O)OC1CCS(=O)(=O)C1` (stereo not drawn), the result was inactive.

As to `Cc1ccc2nc(-c3ccc(Br)o3)oc(=O)c2c1`, the call was inactive.

As for `COC(=O)C1=C(C)N(C)C(=O)/C1=C\c1ccco1`, the compound was classed as inactive.

As to `C=CC1=C(C(=O)O)N2C(=O)[C@@H](NC(=O)/C(=N\O)c3csc(N)n3)[C@H]2SC1` (stereo in doubt), the outcome was inactive.

In the case of `O=C1CC(SCc2nc3ccccc3[nH]2)C(=O)N1c1ccc(Cl)cc1` (stereo not drawn), the result was inactive.

In the case of `O=C(NC1CCCCC1)C(c1ccncc1)N(CC1CCCO1)C(=O)C(F)(F)F` (stereo not drawn), the outcome was inactive.

For the compound `O=C(Nc1ccc(Cl)cc1)N1CC=CCC1`, the call was inactive.

For `Cn1cccc1CC(=O)NNC(=S)Nc1ccc(Cl)cc1`, the outcome was inactive.

With `CCC(CC)c1nnc(NC(=O)Oc2ccccc2)s1`, the compound was classed as inactive.

As for `CCN(CC(=O)N1CCN(Cc2ccccc2)CC1)S(=O)(=O)c1ccc(F)cc1`, the compound was called inactive.

In the case of `Cc1ccccc1NC(=O)Nc1cccs1`, the result was inactive.

`S=C(Nc1ccc2snnc2c1)N1CCN(c2ccccn2)CC1`: the compound was classed as inactive.

In the case of `COc1ccccc1NC(=S)NC(=O)C(C)(C)C`, the outcome was inactive.

For `CCN(CC)CCN(Cc1cc2cc3c(cc2[nH]c1=O)OCCO3)C(=O)NC1CCCCC1`, the compound was called inactive.

`Nc1ccc2oc3ccccc3c2c1`: the compound was classed as inactive.

As to `Nc1ccc2c(c1)C(=O)N(CC1CCCO1)C2=O` (stereo not drawn), the call was inactive.

Consider `CCOC(=O)c1cn(CC)c2cc(N3CCOCC3)c(F)cc2c1=O`, for which the outcome was inactive.

Consider `CCCc1cc(N2CCN(c3ccccn3)CC2)n2nc(C)c(-c3ccccc3)c2n1`, for which the compound was classed as inactive.

Turning to `CCCN(CCC)CCCNS(=O)(=O)c1ccc2c(c1)oc(=O)n2C`, the outcome was inactive.

Turning to `COC(=O)Cn1c(C)nc2ccccc21`, the call was inactive.

`O=C(O)CCc1nn2c3ccccc3n(CC(=O)c3ccccc3)c2nc1=O`: the compound was classed as inactive.

Regarding `CSc1nsc(SCC(=O)Nc2ccc(C(C)=O)cc2)n1`, the call was inactive.

With `CCCc1nc2c(o1)CC(CC(C)SCC)CC2=O` (stereo not drawn), the result was inactive.

Turning to `Cc1cc(Oc2ccc(-c3nnc(-c4ccccc4)o3)cc2[N+](=O)[O-])ccc1Cl`, the outcome was inactive.

As to `C=CCOc1ccc(Br)cc1/C=N/O`, the call was inactive.

Regarding `CCOC(=O)CCCNC(=O)COC(=O)CCC(=O)c1ccc(F)cc1`, the compound was classed as inactive.

Regarding `COc1ccccc1N1CCN(C/C(O)=C(\C#N)c2nc(-c3ccccc3)cs2)CC1`, the call was inactive.

Regarding `Cc1cc(C)nc(NC(=O)Cc2cccs2)n1`, the outcome was inactive.

As to `Cc1oc(CC(C)C)c(CN2CCCC2)c1C(=O)O`, the compound was called inactive.

With `O=C(O)C1(P(=O)(c2ccccc2)c2ccccc2)CCC1`, the compound was called inactive.

In the case of `O=C(O)CCc1nnc2n(Cc3ccc(F)cc3)c(=O)c3ccccc3n12`, the outcome was inactive.

Turning to `CC1Cc2ccccc2N1C(=O)COC(=O)c1ccc(S(=O)(=O)N(C)C)cc1` (stereo not drawn), the compound was classed as inactive.

On to `CCSc1nc(C2CC2)cc(-c2cccs2)c1C#N`, for which the compound was called inactive.

On to `O=c1cc(O)nc(SCc2ccccc2Cl)[nH]1`, for which the result was inactive.

With `Cc1ccc(-n2nc(-c3ccc(N)cc3)cc2N)cc1`, the compound was called inactive.

Consider `O=C(O)CCS(=O)(=O)c1ccc(-c2ccccc2)cc1`, for which the compound was called inactive.

For the compound `Cc1c(Cl)cccc1NC(=O)CSCC(N)=O`, the result was inactive.

Regarding `O=C(NC(NC(=S)Nc1ccc(Cl)cc1)C(Cl)(Cl)Cl)c1ccco1` (stereo not drawn), the outcome was inactive.

Consider `CCC(C)NC(=O)c1cn(CC)c2cc(N3CCN(C)CC3)c(F)cc2c1=O` (stereo not drawn), for which the call was inactive.

As to `NC(=O)C1(NC(=O)[C@@H]2CC3(CC(c4cccc(NC(=O)[C@@H]5CCC(=O)N5)c4)=NO3)CN2C(=O)Cc2ccc(Cl)cc2)CC1` (stereo partly drawn), the compound was classed as inactive.

In the case of `COCCNC(=O)c1ccc(C(=O)NCCOC)s1`, the compound was classed as inactive.

Regarding `Cc1nnc(SC(C)C(=O)Nc2ccc(S(=O)(=O)N3CCCCCC3)cc2)s1` (stereo not drawn), the result was inactive.

Consider `O=C(OCC(=O)c1ccc(S(=O)(=O)N2CCCC2)cc1)C1=COCCO1`, for which the compound was called inactive.

On to `COc1cc(S(=O)(=O)N2CCCCC2)ccc1NC=O`, for which the call was inactive.

For the compound `O=C(CCC(=O)c1cccs1)OCC(=O)N1CCN(S(=O)(=O)c2ccccc2)CC1`, the compound was classed as inactive.

Turning to `CCOC(=O)N1CCN(C(=O)c2ccc(NC(=O)c3ccc(C)cc3)cc2)CC1`, the result was inactive.

Consider `CCn1cc(C(=O)OCC(=O)Nc2ccc(S(=O)(=O)N3CCCC3)cc2)c(=O)c2ccc(C)nc21`, for which the call was inactive.

`Cc1cc(C)c2c(=O)[nH]c(SCC(=O)Nc3ccc(N(C)C)cc3)nc2n1`: the outcome was inactive.

Consider `Cc1cccc(C(=O)O/N=C2\CCSc3ccc(C)cc32)c1`, for which the compound was classed as inactive.

Turning to `CC1(C)CC(=O)C(C=Nc2ccc(Cl)cn2)=C(O)C1`, the outcome was inactive.

Consider `CN1CCN(c2cc3c(cc2F)c(=O)c(C(=O)O)cn3CCF)CC1`, for which the compound was called inactive.

Turning to `Cc1cc(C(=O)NCc2ccco2)no1`, the outcome was inactive.

With `CC(C)(C)NS(=O)(=O)c1ccc(CCC(=O)N2CCOCC2)cc1`, the compound was called inactive.

With `CCOC(=O)C1=C(c2ccccc2)N=C2SCC(=O)N2C1c1ccc(O)c(OC)c1` (stereo not drawn), the call was inactive.

As to `COc1ccc(-c2csc(NC(=O)C3CCCO3)n2)cc1` (stereo not drawn), the outcome was inactive.

`COc1ccc(-c2nnc(SCC(=O)NCc3ccco3)o2)cc1`: the call was inactive.

Turning to `CCN(C(C)=O)c1nc(CSc2nnc(NC(C)C)s2)cs1`, the compound was called inactive.

Take `COc1ccc(/C=N/NC(=O)c2ccc3c(c2)OCCO3)cc1[N+](=O)[O-]`: the call was inactive.

For `O=C(CN1CCCCCC1)Nc1cccc(Br)c1`, the call was inactive.

Take `O=C(CN1CCCCC1)Nc1cccc(Br)c1`: the compound was classed as inactive.

`O=C(c1cccc(S(=O)(=O)N2CCOCC2)c1)N1CCCC1`: the outcome was inactive.

In the case of `CCOC(=O)C1=CSC2=NS(=O)(=O)CCN12`, the compound was classed as inactive.

Consider `CC(=O)N1CCC(N(CCN2CCOCC2)C(=S)Nc2cccc(C)c2C)CC1`, for which the compound was called inactive.

`O=c1cc(CSc2nc(NCc3ccccc3)c3ccccc3n2)nc2ccc(Cl)cn12`: the call was inactive.

As for `Cc1nc(N2CCN(Cc3ccccc3)CC2)nc2c1C(=O)CC(C)C2` (stereo not drawn), the compound was classed as inactive.

For the compound `CNc1ncc(Cc2ccccc2)s1`, the compound was classed as inactive.

With `CCOC(=O)c1ccc(NC(=O)Nc2cc(C)on2)cc1`, the compound was classed as inactive.

With `CCOC(=O)Nc1ccc(C)cc1C`, the call was inactive.

Regarding `CCOC(=O)C1CCCN(C(=O)c2sc3nc(C)nc(N4CCOCC4)c3c2C)C1` (stereo not drawn), the compound was called inactive.

Turning to `CCCCNC(=O)Oc1cccc(N2CCCC2=O)c1`, the compound was classed as inactive.

For the compound `CCCOc1ccc(C(=O)CCC(=O)OCC(=O)N2CC(=O)Nc3ccccc32)cc1`, the result was inactive.

As for `O=S1(=O)C=CC(Nc2ccccc2)C1` (stereo not drawn), the call was inactive.

As to `CC(C)N(Cc1nc(-c2ccccc2)no1)C(=O)CN(C)S(=O)(=O)c1ccccc1`, the result was inactive.

As to `C[C@H]1COc2c(N3CCN(C)CC3)c(F)cc3c(=O)c(C(=O)O)cn1c23`, the compound was classed as inactive.

In the case of `Cc1ccc(Oc2nnc(-c3ccccc3)c3ccccc23)cc1`, the call was inactive.

As to `Cc1nc(-c2ccccc2)cc(=O)[nH]1`, the call was inactive.

Take `COC(=O)c1cc(C#N)c(Oc2cccc(C)c2C)nc1C`: the compound was called inactive.

Consider `COc1ccc(NC(=O)ON=C2c3ccccc3-c3ccccc32)cc1`, for which the call was inactive.

`NC(=O)c1ccccc1N=Cc1ccccn1`: the call was inactive.

For the compound `Cc1ccc(C(=O)Nc2ccccc2C(N)=O)o1`, the result was inactive.

Regarding `Cc1scc(C(=O)O)c1-c1c(C(=O)O)csc1C`, the compound was classed as inactive.

For `COC(=O)c1ccc(Sc2ccccc2NS(=O)(=O)c2ccc(C)cc2)nc1`, the compound was classed as inactive.

As for `CN(CC(=O)NCc1cccc(F)c1)C(=O)c1ccco1`, the result was inactive.

On to `COc1cc(OC)c(C(=O)Nc2ccc(S(=O)(=O)Nc3ncccn3)cc2)cc1OC`, for which the outcome was inactive.

`N/C(=N\c1nc2ccccc2o1)NC(=O)c1ccccc1F`: the compound was called inactive.

For `CCCOc1ccc(/C=N/O)cc1`, the call was inactive.

As to `O=C1CN(C(=O)COC(=O)CCC(=O)c2ccc3c(c2)OCCO3)c2ccccc2N1`, the compound was classed as inactive.

Turning to `CC(=O)NC12CC3CC(C1)CC(C(=O)OCC(=O)c1ccc4c(c1)OCCO4)(C3)C2`, the compound was classed as inactive.

Turning to `Cn1c(NCc2cccs2)nc2ccccc21`, the compound was classed as inactive.

With `O=C(CSC1CCCCC1)Nc1ccccc1Br`, the outcome was inactive.

For `CN1CCN(S(=O)(=O)c2ccc(N)cc2)CC1`, the result was inactive.

As for `COc1cc(C=O)ccc1OCCCOc1ccccc1[N+](=O)[O-]`, the compound was called inactive.

Regarding `O=C(CNC(=O)c1ccco1)OCC(=O)c1ccc2c(c1)CCCC2`, the compound was classed as inactive.

Take `CC(C)(C)C1CCC2(CC1)Nc1cccc3cccc(c13)N2`: the compound was called inactive.

Take `Cc1ccc(C(=O)NCC(=O)OCC(=O)N2CCCc3ccccc32)cc1`: the compound was called inactive.
